# Key:
# Experiment in all cases: PBM binding z-score (relative to random genomic background probes); higher = stronger binding; sequences stand for … in GC…GCGATTGACAGCGTAGAATGAAGG
# [1] = test system: FXR:RXRa (NR concentration 270 nM, RXRa partner concentration 90 nM)
# In short: (§1)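 For binding z-scores, the reference was random background probes on custom Agilent 4×180K protein-binding microarrays. These arrays were incubated 1 h with ligand-free nuclear receptor dimers in PBS pH 7.4, 2% milk, 0.02% Triton X-100, 1 mM DTT, 0.2 mg/mL BSA and 0.4 mg/ml salmon testes DNA. Fluorescence was scanned after antibody detection of each partner (one per run) and regression-normalized.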
# [2] = test system: LXRa:RXRa (NR concentration 270 nM, RXRa partner concentration 90 nM)
# In short: as §1
# [3] = test system: LXRa homodimer (NR concentration 270 nM)
# In short: as §1
# [4] = test system: LXRb:RXRa (NR concentration 270 nM, RXRa partner concentration 90 nM)
# In short: as §1
# [5] = test system: LXRb homodimer (NR concentration 270 nM)
# In short: as §1
# [6] = test system: PPARa:RXRa (NR concentration 270 nM, RXRa partner concentration 90 nM)
# In short: as §1
# [7] = test system: PPARg:RXRa (NR concentration 180 nM, RXRa partner concentration 90 nM)
# In short: as §1
# [8] = test system: PPARg:RXRa 270nM:90nM, anti-RXR (NR concentration 270 nM, RXRa partner concentration 90 nM)
# In short: as §1
# [9] = test system: PPARg:RXRa 30nM:10nM, anti-RXR (NR concentration 30 nM, RXRa partner concentration 10 nM)
# In short: as §1
# [10] = test system: PPARg:RXRa 90nM:30nM, anti-RXR (NR concentration 90 nM, RXRa partner concentration 30 nM)
# In short: as §1
# [11] = test system: PPARg:RXRa DBDmut IVT, anti-RXR (DBD mutation: RXRa K156A/R161A, NR concentration 270 nM, RXRa partner concentration 90 nM)
# In short: as §1
# [12] = test system: PPARg:RXRa IVT, anti-PPARg (NR concentration 270 nM, RXRa partner concentration 90 nM)
# In short: as §1
# [13] = test system: PPARg DBDmut:RXRa IVT, anti-PPARg (DBD mutation: PPARg1 K132A/R137A, NR concentration 270 nM, RXRa partner concentration 90 nM)
# In short: as §1
# [14] = test system: PPARg DBDmut IVT, anti-PPARg (DBD mutation: PPARg1 K132A/R137A, NR concentration 270 nM)
# In short: as §1
# [15] = test system: PPARg homodimer (NR concentration 180 nM)
# In short: as §1
# [16] = test system: PXR:RXRa (NR concentration 270 nM, RXRa partner concentration 90 nM)
# In short: as §1
# [17] = test system: PXR homodimer (NR concentration 270 nM)
# In short: as §1
# [18] = test system: RARa:RXR (NR concentration 270 nM, RXRa partner concentration 90 nM)
# In short: as §1
# [19] = test system: RARa homodimer (NR concentration 270 nM)
# In short: as §1
# [20] = test system: RARb:RXRa (NR concentration 270 nM, RXRa partner concentration 90 nM)
# In short: as §1
Sequence,PBM binding z-score [1],PBM binding z-score [2],PBM binding z-score [3],PBM binding z-score [4],PBM binding z-score [5],PBM binding z-score [6],PBM binding z-score [7],PBM binding z-score [8],PBM binding z-score [9],PBM binding z-score [10],PBM binding z-score [11],PBM binding z-score [12],PBM binding z-score [13],PBM binding z-score [14],PBM binding z-score [15],PBM binding z-score [16],PBM binding z-score [17],PBM binding z-score [18],PBM binding z-score [19],PBM binding z-score [20]
CCTTACGGGTCACGACGTTATAGCACGACGAGCG,6.55,4.13,0.322,3.66,0.374,5.69,6.15,5.93,2.65,4.97,3.85,4.92,0.866,0.177,1.83,3.57,0.0826,4.61,1.39,4.34
GCTAGCAGGCCATTTGGGTCAGTCAATGACGGGC,-0.0631,-0.302,-0.489,-0.399,-1.6,0.666,0.221,-0.137,-0.663,-0.371,1.4,1.05,-0.511,-1.16,-0.0651,-0.047,0.065,0.213,-1.59,1.12
ATCTCTAGGTAACAAGATCAGTGAAAGAGAGGAC,0.203,0.168,0.348,0.0382,0.596,0.578,1.09,0.835,0.253,0.677,3.03,2.72,1.75,1.21,0.336,0.0521,-0.0922,0.158,1.1,0.327
CTCGAAACGTCGGTTGAGGTGAGTATACGGATAA,0.172,-0.188,-0.566,-0.297,-0.3,-0.163,0.00135,-0.342,-0.256,-0.221,-0.197,-0.061,0.192,0.207,0.264,0.0163,-0.284,0.752,-0.037,0.205
AATATAGGGTCACTAGGCCAGAGTAGGTACGAAT,6.26,5.13,0.894,4.07,0.704,5.67,8.45,6.68,3.94,5.68,5.21,6.14,2.32,1.64,2.41,3.05,0.508,4.66,0.81,4.11
CGTCCAAGGTCATAGGAGGTCAGTCAAGACAGAT,7.64,7.59,5.22,6.59,0.88,5.87,5.47,5.75,2.45,4.47,3.31,4.37,0.231,0.0229,4.04,6.74,4.16,5.99,1.15,5.37
TCTGCTAGTTCAACGATGGTCAGCTAATCTGCTA,0.141,0.175,-0.555,-0.303,-0.648,0.264,-0.456,0.558,1.26,0.99,0.463,-0.112,-0.479,-0.339,-1.27,0.51,-0.0476,0.475,-1.49,1.55
CCTTACGGGTCACCAGGTTATAGCACGACGAGCG,5.57,4.07,0.342,3.43,0.0793,5.41,6.15,6.21,2.59,4.99,3.46,5.18,0.0764,-0.404,2.34,3.72,-0.0319,4.62,1.27,4.27
TCTTGTAGATCAGCAGGATAAGAAAGCTGGCCAA,-0.292,-0.433,-0.526,-0.411,-0.635,0.0173,-0.182,1.01,2.37,1.45,1.55,0.124,0.2,-0.242,-1.15,-0.413,-0.584,-0.151,-0.239,-0.505
GCATACAGGTAATACAAGGTGAAAGTCCGATTGT,0.599,2.17,0.595,0.711,-0.363,1.3,0.859,0.843,0.676,0.712,0.771,1.43,0.568,-0.128,0.379,0.708,0.62,1.48,0.481,0.594
GCTCGGAGGAGAAGGTCAGAGCTTTGTCCGTAGA,0.655,0.736,-0.584,0.516,-1.44,1.79,-0.0558,0.967,-0.721,0.353,-0.348,0.169,-0.938,-2.35,0.184,1.06,-1.02,1.58,-1,2.3
GCAGACAGGTGAAACGCTGGTAACTCAGGGTGGC,-0.319,0.0267,-0.492,-0.149,-1.44,0.737,0.389,0.0806,-0.77,-0.171,0.871,0.415,-0.505,-0.62,-1.22,-0.38,-0.927,0.0217,-0.662,0.668
GCTGCTAGGTCAGGCTGGTCAGCTAACGGGTACG,0.826,0.306,-0.725,-0.222,-1.11,1.3,0.457,0.956,-0.364,-0.0747,3.75,2.35,-1.05,-1.02,-0.17,-0.0298,-0.747,0.0805,-0.715,3.35
CCGACTGGGGCAGAAAGGTGACCATACCATCCGG,-0.198,-0.194,-0.391,-0.267,-1.39,0.838,1.34,1.98,-0.273,1.32,1.97,2.21,-0.413,-1.14,0.473,-0.192,-0.34,0.197,-0.0337,1.19
ATCTCTAGGTAACAAGTTCAGTCAAAGAGAGGAC,0.865,0.77,0.75,0.867,0.743,1.5,1.4,2.12,1.16,1.85,3.46,2.97,1.25,1.27,1.63,1.77,2.04,1.1,1.66,1.62
ATCTCTAGGTGACCAAGTTCAGTGAATGCCGAAC,0.185,0.357,0.0777,0.467,0.278,1.9,1.99,1.7,0.308,1.05,5.31,4.76,1.66,1.14,0.611,2.17,1.7,0.763,-0.118,1.7
TCTTGTAGATCAATTGAGGTTAAGAAAGTGCGCT,1.19,2.94,0.265,1.56,-0.0639,1.74,-0.433,1.68,2.94,2.2,2.06,1.34,0.476,0.929,0.486,2.84,0.38,1.68,0.164,0.758
ATCTCCAGGTAAAGTTCAGTGAAAGATCGATAGA,1.54,2.1,1.98,1.55,1.25,2.02,1.2,2.62,1,1.91,0.492,0.889,1.11,0.586,1.7,2.32,2.13,1.81,1.45,2.78
ATCTCTAGGTTACCAAGTTCAGTGAATGCCGAAC,0.872,1.95,1.86,1.47,1.16,2.15,1.82,1.97,0.559,0.955,4.8,4.07,1.25,1.33,1.15,3.34,4.37,1.46,1.16,2.31
ACTCGGAGGACGAAGGTCAGAGCTACGCCAGTGA,0.736,1.2,-0.109,0.941,-0.551,2.3,2.67,3.52,1.07,3.02,-0.0159,0.85,-1.22,-0.524,1.01,1.4,-0.0782,1.77,0.154,2.81
GCTGCTAGGTCGGGTTGGTCAGCTAACGGGTACG,-0.105,-0.0902,-0.312,-0.21,-0.573,-0.124,-0.576,-0.344,-0.825,-0.553,0.38,0.339,-1.51,-0.0499,-0.349,-0.0179,-0.16,-0.157,-1.16,1.16
TCATATAGGTTAACAGGTGAAAGTCCGTAAGTTA,1.57,1.72,0.586,1.72,0.145,3.68,5.44,5.12,4.64,4.91,5.79,5.64,2.16,1.92,1.58,1.46,0.372,1.93,1.1,2.08
CCTAATAGTTGACCATAAGGGCAACCGAAGCTCG,0.919,0.486,0.29,0.606,0.214,0.827,0.664,0.43,0.117,0.37,-0.0162,0.473,0.327,0.353,1.09,0.821,0.596,1.27,1.46,1.72
TCGTGTAGATCAAGCAGGTTAAGAAAGCCTGAGT,0.141,0.107,-0.392,0.143,-0.921,0.588,-0.429,0.747,2.07,1.61,1.24,-0.0546,-0.931,-0.429,0.148,0.421,0.251,0.318,0.0709,0.0461
TCGAGTAGGTTAGGGGCATCCAGAATGGCGTCGA,0.419,0.286,-0.391,0.913,-0.812,1.38,0.651,2.05,1.32,1.8,1.78,1.45,-0.511,-0.719,0.537,0.349,-0.0589,0.496,-0.597,1.18
TGAATGAGGTTAAAGATCATGGAACGTGGCGTCG,3.15,2.8,-0.213,1.93,-0.192,4.81,6.66,6.58,4.73,6.88,1.79,3.19,0.0999,-0.204,0.9,2.49,0.119,3.73,0.174,2.04
ATATGTAGGTTACATCCGGGTCATGCAGGCTATG,2.18,3.82,0.802,2.38,0.427,4.45,6.06,5.18,2.64,4.3,7.41,7.25,2.04,1.91,1.38,3.26,0.751,3.55,0.629,2.36
CGTCCAAGGTCAGCAGGTCAGTGCAAGCGACGTG,5.87,3.79,0.73,2.8,-0.131,4.86,4.09,4.53,1.16,2.98,3.15,3.71,-0.109,-0.869,3.88,3.68,0.651,4.87,0.357,5.27
CCTGCTAGGTCAATGGTCAGGTAAAGCAGCTCGC,3.13,2.29,-0.153,1.46,-0.313,3.36,4.48,5.09,2.62,4.62,4.38,4.23,0.154,-0.732,1.38,0.832,-0.154,1.93,-0.238,3.81

# Reference: the supplement of paper PMC6555819
